In PubChem BioAssay:
Results filed as inconclusive are left out. Calls of active or inactive are those of the source.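 How the source made its calls, unless noted: active means viability at or under a set limit in both replicates, limit being median viability minus 3 SD (cut at about 48% in these data, passing the limit was not always enough); inconclusive means at or under the limit in just one replicate; inactive means at or above the limit in both replicates.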

What was measured:
[1] = Her2 expression decrease, cell viability multiplex – SKBR3 breast tumor cells, AlphaScreen, ATP viability, primary screen (AID 461;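 active means Her2 level under about 52% in both replicate screens, with viability over 70% of control, limit read from the data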;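 on Her2 level: lower value means less Her2 protein in the cells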;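 on viability: percent of carrier control wells set as 100% viability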); conditions: SKBR3 Her2 protein level, 18-24 h, measured here: SKBR3 viability, ATP luminescence, at 10 µM
[2] = biological target: Receptor tyrosine-protein kinase erbB-2 (Homo sapiens) (UniProt P04626); test: as above; conditions: 18-24 h, at 10 µM, stronger effect = lower value
Sequence of Receptor tyrosine-protein kinase erbB-2 (Homo sapiens) (P04626 whole entry, looked up): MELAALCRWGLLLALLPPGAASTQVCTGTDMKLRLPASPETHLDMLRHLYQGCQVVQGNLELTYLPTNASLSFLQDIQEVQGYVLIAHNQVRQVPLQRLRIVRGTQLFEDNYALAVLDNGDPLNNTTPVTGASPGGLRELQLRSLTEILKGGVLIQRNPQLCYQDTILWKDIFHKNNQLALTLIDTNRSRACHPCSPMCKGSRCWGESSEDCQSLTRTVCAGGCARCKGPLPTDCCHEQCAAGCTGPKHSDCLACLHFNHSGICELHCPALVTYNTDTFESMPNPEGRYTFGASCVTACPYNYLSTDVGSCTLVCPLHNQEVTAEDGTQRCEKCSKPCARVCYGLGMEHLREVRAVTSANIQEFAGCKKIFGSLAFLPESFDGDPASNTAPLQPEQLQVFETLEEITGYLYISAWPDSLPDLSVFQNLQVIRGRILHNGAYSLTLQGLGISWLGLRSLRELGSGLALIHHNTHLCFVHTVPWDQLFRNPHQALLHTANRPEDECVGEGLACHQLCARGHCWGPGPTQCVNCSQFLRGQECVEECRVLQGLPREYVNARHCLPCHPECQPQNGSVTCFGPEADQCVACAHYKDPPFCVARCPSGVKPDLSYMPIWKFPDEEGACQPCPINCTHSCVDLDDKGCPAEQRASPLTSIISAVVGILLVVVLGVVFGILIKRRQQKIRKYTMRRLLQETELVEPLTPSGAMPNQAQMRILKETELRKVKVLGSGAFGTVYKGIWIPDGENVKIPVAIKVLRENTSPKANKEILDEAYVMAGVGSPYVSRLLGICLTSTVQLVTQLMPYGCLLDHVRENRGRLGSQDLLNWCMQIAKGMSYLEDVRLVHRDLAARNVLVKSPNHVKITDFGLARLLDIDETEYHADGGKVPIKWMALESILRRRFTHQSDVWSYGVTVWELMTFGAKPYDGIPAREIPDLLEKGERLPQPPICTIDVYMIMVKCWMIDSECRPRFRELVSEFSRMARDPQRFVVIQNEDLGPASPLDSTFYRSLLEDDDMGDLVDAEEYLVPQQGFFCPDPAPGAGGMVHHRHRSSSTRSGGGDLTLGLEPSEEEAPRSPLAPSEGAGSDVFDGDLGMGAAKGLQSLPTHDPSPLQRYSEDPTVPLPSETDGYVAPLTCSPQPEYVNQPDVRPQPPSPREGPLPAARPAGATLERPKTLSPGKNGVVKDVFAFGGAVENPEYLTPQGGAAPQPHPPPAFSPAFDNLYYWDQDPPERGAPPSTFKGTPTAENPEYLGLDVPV

[3] = reduced viability of SK-BR-3 breast cancer cells – cell-based, 24 h, human, pilot screen (AID 572;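 active means viability at or below 10% of carrier control in both of two separate runs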;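 further: compound exposure lasted between 18 and 24 h rather than exactly 24 h; 100% = carrier-treated control wells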); conditions: SK-BR-3 viability, CellTiter-Glo luminescence, at 10 µM, stronger effect = lower value
[4] = HUVEC growth inhibition – cell-based, human, primary screen (AID 575;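 active means viability at or below 30% in both replicate assays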;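 further: 100% = median of untreated cell wells with 0.1% DMSO on each plate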); conditions: HUVEC proliferation, CellTiter-Glo luminescence, 72 h; at 10 µM; stronger effect = lower value
[5] = H69AR cell proliferation blockers – human, duplicate replicates, primary screen (AID 580); conditions: H69AR lung tumor cells viability, ATP luminescence, 72 h; at 10 µM; stronger effect = lower value;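 further: 100% = mean luminescence of untreated wells and 0% = no signal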
[6] = MRP1 drug-resistance reversers in H69AR cells – cell-based, doxorubicin co-treatment, pilot screen (AID 601;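 active means viability loss from added drug above about 55%, and viability with drug at most 40%, in both replicates, limit read from the data, passing the limit was not always enough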); conditions: CellTiter-Glo, 72 h, at 10 µM; for differential viability (reversal): stronger effect = higher value
[7] = yeast transport mutant growth inhibition pilot in 384-well plates, post-Golgi transport modulator project (AID 636; in the data active means inhibition above about 31%); conditions: absorbance 615 nm, about 18 h, stronger effect = higher value
[8] = growth suppression of yeast trafficking mutant, preliminary HTS, modulators of trafficking downstream of Golgi apparatus project, 1536-format plate, OD 615 nm (AID 637; in the data active means inhibition above about 30%); conditions: yeast transport mutant growth, absorbance 615 nm, 18 h; stronger effect = higher value
[9] = S. cerevisiae growth inhibition in permissive medium (OD615), pilot counter-assay for S. cerevisiae lifespan shortening project, permissive growth control (AID 705;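 active means growth inhibition above 25% in both replicates, a cutoff set 3 SD above the mean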); conditions: OD615, 24 h, at 10 µM, stronger effect = higher value
[10] = S. cerevisiae growth inhibition in restrictive medium, OD615, pilot screen, restrictive growth control, yeast lifespan reduction project (AID 706;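 active means growth inhibition above a set limit, 3 SD over mean compound inhibition, in both replicates, cut at about 43% in these data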;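 further: modified DeaD lifespan yeast strain shifted to restrictive glucose medium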); conditions: OD615, 48 h, at 10 µM, stronger effect = higher value
[11] = doxorubicin toxicity protection in MRP-1 cells – H69AR cells, CellTiter-Glo, duplicate, MRP-1 activator project, pilot screen (AID 807;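 active means viability increase at or above a cutoff of the median across tested compounds plus 3 SD, cut at about 8.5% in these data, passing the limit was not always enough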;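 further: compound pretreatment 18-22 h then 72 h combined with doxorubicin; 0% = doxorubicin alone and 100% = vehicle without doxorubicin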); conditions: H69AR viability with doxorubicin, CellTiter-Glo luminescence; at 10 µM; stronger effect = higher value
[12] = viability of HCT116 without oncogenic beta-catenin – human colon tumor cells, pilot screen (AID 823;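 active means cell viability at or below a set limit in both duplicate runs, the limit being the all-compound median minus 4 SD, cut at about 23% in these data, passing the limit was not always enough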;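 further: 0% = wells killed by 20 µM Hyamine and 100% = untreated DMSO cell wells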); conditions: HCT116 beta-catenin knockout viability, CellTiter-Glo, 60 h; at 10 µM; stronger effect = lower value
[13] = viability of PTEN-null HCT116 cells – cell-based, HCT116 clonal line, CellTiter-Glo, pilot screen (AID 824;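 active means viability at or below 27.92% in each of two runs, the all-compound median minus 4 SD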;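 further: 0% = 20 µM Hyamine control and 100% = vehicle cell control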); conditions: HCT116 PTEN-deleted viability, 60 h, at 10 µM, stronger effect = lower value
[14] = RAM pathway blockade in budding yeast – dse1pr::URA3 reporter, 5-FOA selection, pilot screen (AID 869;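 active means inhibition over a set limit, the all-compound mean plus 3 SD, in both replicate runs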;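 further: 0% = DMSO wells with no growth and 100% = 10 µM 1-NA-PP1 with full growth; RAM network block rescues cells from 5-FOA so hits raise OD615 growth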); conditions: S. cerevisiae dse1pr::URA3 5-FOA growth, OD615, 2 d; at 10 µM; stronger effect = higher value; strain carries analog-sensitive mutant Cbk1 kinase
[15] = RAM signaling pathway blockade in yeast – S. cerevisiae, Pdr1DBD-CYC8 efflux-inhibited sensitized strain, primary screen (AID 1298;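 active means RAM network inhibition above 8.4% in each of two replicates, 3 SD over the compound average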;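 further: 0% = DMSO untreated cells without growth and 100% = 10 µM 1-NA-PP1 full growth; higher means more yeast growth rescued from 5-FOA killing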); conditions: S. cerevisiae cbk1-as DSE1-URA3 strain, 5-FOA growth OD615, 2 d; at 50 µM; stronger effect = higher value
[16] = H69AR cells + 2 uM doxorubicin, measured here: viability with 2 uM doxorubicin, stronger effect = lower value
[17] = H69AR cells, compound alone cytotoxicity

SMILES	viability [1]	Her2 level [2]	viability [3]	viability [4]	viability [5]	differential viability (reversal) ([6]; H69AR cells + 2 uM doxorubicin)	viability [6, 16]	viability [6, 17]	inhibition [7]	inhibition [8]	growth inhibition [9]	growth inhibition [10]	viability increase [11]	viability [12]	viability [13]	inhibition [14]	RAM network inhibition [15]
CCc1nnc(NC(=O)COC(=O)CN2C(=O)c3ccccc3C2=O)s1	104%	101% (inactive)	104% (inactive)	104% (inactive)	109% (inactive)	7.39% (inactive)	101%	109%	-9.32% (inactive)	-6.19% (inactive)	2.25% (inactive)	1.2% (inactive)	-1.95% (inactive)	96.8% (inactive)	89.8% (inactive)	0.785% (inactive)	5.31% (inactive)
Cc1ccc(S(=O)(=O)NCCSc2nnnn2-c2ccc(C(N)=O)cc2)cc1	116%	101% (inactive)	116% (inactive)	126% (inactive)	101% (inactive)	-1.94% (inactive)	103%	101%	0.53% (inactive)	-2.17% (inactive)	-3.29% (inactive)	-2.84% (inactive)	-1.69% (inactive)	92.1% (inactive)	89.8% (inactive)	-0.71% (inactive)	1.74% (inactive)
COc1cccc(C(=O)OCn2nnc3ccccc3c2=O)c1OC	85.5%	102% (inactive)	85.5% (inactive)	97.7% (inactive)	86.9% (inactive)	-22% (inactive)	109%	86.9%	-2.67% (inactive)	-3.67% (inactive)	8.45% (inactive)	5.07% (inactive)	0.09% (inactive)	96.5% (inactive)	99.9% (inactive)	2.57% (inactive)	-0.62% (inactive)
Cn1c(C(=O)NCC2CCCO2)cc2c(=O)n(C)c3ccccc3c21 (stereo not given)	95%	89% (inactive)	95% (inactive)	84.8% (inactive)	83.6% (inactive)	8.52% (inactive)	75.1%	83.6%	-2.31% (inactive)	2.17% (inactive)	-6.67% (inactive)	12.4% (inactive)	-4.43% (inactive)	92.9% (inactive)	90.7% (inactive)	2.33% (inactive)	0.71% (inactive)
Cn1c(=O)c2c(nc(SCCOc3ccc4ccc(=O)oc4c3)n2C)n(C)c1=O	98.5%	91.5% (inactive)	98.5% (inactive)	102% (inactive)	104% (inactive)	14.3% (inactive)	89.6%	104%	-2.93% (inactive)	-1.97% (inactive)	-4.61% (inactive)	1.18% (inactive)	1.22% (inactive)	99% (inactive)	103% (inactive)	0.27% (inactive)	2.41% (inactive)
CC(=O)N(c1ccc(Br)cc1)C1C=CS(=O)(=O)C1 (stereo not given)	100%	96% (inactive)	100% (inactive)	87.9% (inactive)	88.8% (inactive)	4.71% (inactive)	84.1%	88.8%	-5.33% (inactive)	1.5% (inactive)	-6.33% (inactive)	-16.4% (inactive)	-0.84% (inactive)	107% (inactive)	96% (inactive)	2.17% (inactive)	-0.25% (inactive)
Cn1c(C(=O)NCCCN2CCCCCC2)cc2c(=O)n(C)c3ccccc3c21	80%	92.5% (inactive)	80% (inactive)	91.2% (inactive)	87.2% (inactive)	12% (inactive)	75.1%	87.2%	4.36% (inactive)	-3% (inactive)	-1.14% (inactive)	6.89% (inactive)	-4.55% (inactive)	76.1% (inactive)	78.7% (inactive)	1.04% (inactive)	0% (inactive)
CC(C)OC(=O)c1ccc(OC(=O)c2cccnc2)cc1	91.5%	100% (inactive)	91.5% (inactive)	102% (inactive)	106% (inactive)	11.3% (inactive)	94.6%	106%	3.65% (inactive)	-3.44% (inactive)	2.51% (inactive)	12.6% (inactive)	-2.98% (inactive)	92.9% (inactive)	91.3% (inactive)	2.02% (inactive)	2.34% (inactive)
O=C(C1CCN(c2nnc(-n3cccc3)s2)CC1)N1CCOCC1	84%	80% (inactive)	84% (inactive)	86.2% (inactive)	87.5% (inactive)	0.17% (inactive)	87.3%	87.5%	-5.2% (inactive)	-1.67% (inactive)	-0.63% (inactive)	-1.73% (inactive)	0.27% (inactive)	101% (inactive)	96.7% (inactive)	1.83% (inactive)	6.37% (inactive)
COc1ccc(NC(=O)c2cnc3n(c2=O)CCS3)cc1OC	112%	106% (inactive)	112% (inactive)	88.2% (inactive)	95.7% (inactive)	11.8% (inactive)	83.9%	95.7%	-3.07% (inactive)	-4.59% (inactive)	-14.6% (inactive)	-5.98% (inactive)	1.5% (inactive)	109% (inactive)	103% (inactive)	2.45% (inactive)	7.24% (inactive)
CCOC(=O)c1ccc(NC(=O)Cn2cc3c(n2)CCC(C)C3)cc1 (stereo not given)	91.5%	92% (inactive)	91.5% (inactive)	91.4% (inactive)	91.9% (inactive)	-7.62% (inactive)	99.5%	91.9%	-2.8% (inactive)	-2.13% (inactive)	-3.82% (inactive)	5.5% (inactive)	0.35% (inactive)	102% (inactive)	106% (inactive)	1.92% (inactive)	6.92% (inactive)
COc1ccc(NS(=O)(=O)c2ccc(NC(C)=O)cc2)cc1OC	98.5%	99% (inactive)	98.5% (inactive)	83.5% (inactive)	94.5% (inactive)	4.97% (inactive)	89.5%	94.5%	2.69% (inactive)	35.7% (active)	0.65% (inactive)	-9.44% (inactive)	0.44% (inactive)	85.4% (inactive)	85.2% (inactive)	1.85% (inactive)	-1.59% (inactive)
COc1ccc(-c2nc3c(n2O)CCC/C3=N\O)cc1	89.5%	88.5% (inactive)	89.5% (inactive)	67.4% (inactive)	86.5% (inactive)	5% (inactive)	81.5%	86.5%	-1.43% (inactive)	0.33% (inactive)	1.93% (inactive)	4.75% (inactive)	-4.71% (inactive)	94.2% (inactive)	96% (inactive)	0.805% (inactive)	3.84% (inactive)
COc1cc2c(cc1OC)-c1nnc(C)n1C1(CCCC1)C2	87%	105% (inactive)	87% (inactive)	114% (inactive)	99% (inactive)	0.73% (inactive)	98.3%	99%	1.28% (inactive)	-1.17% (inactive)	-10.2% (inactive)	-16% (inactive)	-2.69% (inactive)	100% (inactive)	94% (inactive)	1.1% (inactive)	2.81% (inactive)
CCN1C(=O)c2cccc3c(NC(=O)c4ccc(S(=O)(=O)N(C)C)cc4)ccc1c23	86%	95.5% (inactive)	86% (inactive)	53.6% (inactive)	65.9% (inactive)	-3.87% (inactive)	69.8%	65.9%	1.79% (inactive)	-7.17% (inactive)	-11.7% (inactive)	-15.2% (inactive)	-5.59% (inactive)	73.5% (inactive)	75.8% (inactive)	0.195% (inactive)	3.52% (inactive)
CC(=O)C1=C(C)Nc2ncnn2C1c1cccc(OCc2ccccc2)c1 (stereo not given)	102%	104% (inactive)	102% (inactive)	115% (inactive)	88.6% (inactive)	-5.64% (inactive)	94.2%	88.6%	-4% (inactive)	1.5% (inactive)	-3.25% (inactive)	-0.16% (inactive)	-0.76% (inactive)	92.4% (inactive)	93.5% (inactive)	1.94% (inactive)	4.69% (inactive)
O=c1[nH]c(SCc2ccc(F)cc2)nc2c1cnn2-c1ccc(F)cc1	69%	106% (inactive)	69% (inactive)	70.7% (inactive)	79.1% (inactive)	38.2% (inactive)	40.8%	79.1%	1.87% (inactive)	12.3% (inactive)	-5.11% (inactive)	-7.31% (inactive)	-6.32% (inactive)	39.8% (inactive)	51.5% (inactive)	1.02% (inactive)	4.01% (inactive)
N#CCCN1CCN(S(=O)(=O)c2ccc(S(=O)(=O)NC3CCCC3)cc2)CC1	88.5%	124% (inactive)	88.5% (inactive)	99.3% (inactive)	107% (inactive)	33.5% (inactive)	73.1%	107%	-3.46% (inactive)	-8% (inactive)	-9.39% (inactive)	-4.06% (inactive)	-0.87% (inactive)	101% (inactive)	100% (inactive)	2.69% (inactive)	3.21% (inactive)
Cc1ccc(NC(=O)c2cc(-c3ccc(C)o3)nc3ccccc23)nc1	80%	74% (inactive)	80% (inactive)	73% (inactive)	4.86% (active)	-0.595% (inactive)	5.45%	4.86%	-7.43% (inactive)	-0.82% (inactive)	3.23% (inactive)	-2.09% (inactive)	-4.08% (inactive)	78.6% (inactive)	84.2% (inactive)	1.21% (inactive)	0.74% (inactive)
Cc1cc(NS(=O)(=O)c2ccccc2)no1	114%	115% (inactive)	114% (inactive)	94.5% (inactive)	90.7% (inactive)	-1.04% (inactive)	91.7%	90.7%	-5.33% (inactive)	2.83% (inactive)	-14.5% (inactive)	-6.42% (inactive)	0.56% (inactive)	99.9% (inactive)	98.5% (inactive)	1.86% (inactive)	5.41% (inactive)
